Source: PubChem BioAssay
CHO-K1 Ca antag: M1 antagonist counterscreen hit in parental CHO-K1 cells | ATP-induced calcium, Fluo-8 fluorescence | inhibition, % at 3 µM | hit rate 0.6% among 360,000 | AID 602250;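 active = inhibition above a per-plate cutoff, the plate's mean sample inhibition plus 3 SD, cut at about 24% in these data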;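 also: 0% = DMSO plus EC80 ATP and 100% = DMSO alone without ATP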
CHRM1 agonist: agonists of human M1 muscarinic receptor; P11229; hit rate 0.33% among 360,000; CHO-K1 hM1, Fluo-8 calcium fluorescence, agonist mode; 0% DMSO, 100% acetylcholine EC100; activation, % at 3 µM;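 active = activation above the run's mean compound activation plus 3 SD, cut at about 16% in these data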;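 also: peak over basal fluorescence ratio within a 140 s kinetic read after compound addition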
Target sequence (P11229 whole entry, looked up): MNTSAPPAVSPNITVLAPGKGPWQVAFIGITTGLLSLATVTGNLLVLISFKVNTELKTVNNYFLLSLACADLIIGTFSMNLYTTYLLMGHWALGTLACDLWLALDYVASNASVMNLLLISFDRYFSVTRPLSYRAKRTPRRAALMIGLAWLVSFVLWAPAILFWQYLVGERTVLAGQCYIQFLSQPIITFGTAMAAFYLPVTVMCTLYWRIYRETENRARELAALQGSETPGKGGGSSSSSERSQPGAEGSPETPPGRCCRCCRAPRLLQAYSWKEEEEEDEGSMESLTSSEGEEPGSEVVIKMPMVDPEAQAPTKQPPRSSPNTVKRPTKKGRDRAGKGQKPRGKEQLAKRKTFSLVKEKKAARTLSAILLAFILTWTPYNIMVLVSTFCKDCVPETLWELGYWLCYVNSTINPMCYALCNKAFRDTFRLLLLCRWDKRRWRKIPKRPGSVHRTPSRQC
M1 PAM parental: nonselective activator or artifact in parental CHO-K1 calcium assay. activation, % at 3 µM. hit rate 0.02% among 360,000. ATP EC20, Fluo-8 calcium fluorescence; 0% at ATP EC20, 100% at ATP max. AID 602247;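 active = activation above the run cutoff, the mean activation of all test compounds plus 3 SD, cut at about 40% in these data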;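 also: peak over basal fluorescence ratio in a 140 s read after ATP addition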
M1 ag parental: nonselective activator or artifact in parental CHO-K1 cells; Fluo-8 calcium fluorescence; scaled to maximal ATP response, vehicle zero; activation, % at 3 µM; hit rate 0.48% among 360,000; AID 602248; in the data active = activation above about 15%;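 also: untransfected CHO-K1 host cells lacking M1 receptor as counterscreen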
CHRM1 antagonist: human CHRM1 antagonism. P11229. CHO-K1 hM1, Fluo-8 calcium fluorescence, ACh EC80 antagonist. inhibition, % at 3 µM. hit rate 1.3% among 360,000. AID 588852;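 active = percent inhibition above its own plate's cutoff, namely the mean of that plate's compound wells plus 3 SD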;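 also: peak over basal fluorescence ratio during 140 s after agonist addition; 0% = ACh EC80 plus DMSO and 100% = DMSO alone without agonist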
CHRM1 PAM: potentiates human M1 receptor response to acetylcholine; P11229; CHO-K1 hM1, Fluo-8 calcium fluorescence, ACh EC20; 0% = ACh EC20, 100% = maximal ACh; activation, % at 3 µM; hit rate 0.088% among 360,000; AID 588819; in the data active = activation above about 19%, passing the limit was not always enough
* marks the source's active call; other numbers are inactive results. This is a sample that favours compounds with a hit; in the whole collection about 2.3% have one here.

SMILES	CHO-K1 Ca antag	CHRM1 agonist	M1 PAM parental	M1 ag parental	CHRM1 antagonist	CHRM1 PAM
CN(C(=O)CSc1nnnn1C)C1(C#N)CCCCC1	-7.9	-4.6	6.7	0.2	-10.4	11.7
CN(C)c1ccc(/C=C/C(=O)c2c(O)c3ccccc3oc2=O)cc1	3.4	29.6*	9.0	31.8*	12.4	-12.2
CCN(CC)Cc1nc2nc(Cl)c(Cl)nc2[nH]1	-5.7	-4.8	4.1	0.3	-14.6	8.6
CN(Cc1cccc2cnccc12)C(=O)CCc1nnc(CCc2ccccc2)o1	0.5	-8.4	16.3	16.7*	3.0	-0.5
Cc1cccc(S(=O)(=O)NC(=O)C2(C)CCN2C(=O)Cc2cc(F)ccc2F)c1 (centres undefined)	-7.3	-9.5	10.3	0.3	102.4*	13.2
C=CC(=O)Nc1cccc(Nc2nc(N[C@H]3CC[C@H](N(C)C)CC3)nc3c2ncn3C(C)C)c1	-2.7	-10.6	3.6	-0.2	-7.1	5.0
COCCCNC(=O)c1sc2ncn(CC(=O)Nc3ccc(C)c(Cl)c3)c(=O)c2c1C	-18.7	-2.9	39.9*	4.5	-10.2	2.1
CCC(c1nnnn1Cc1ccccc1)N1CCN(c2ccc(OC)cc2)CC1 (centres undefined)	-8.7	-9.8	6.3	0.5	-0.3	-2.1
CN(C)S(=O)(=O)c1cccc(-c2nn(-c3ccccc3)cc2/C=C(\C#N)c2nc3ccccc3[nH]2)c1	24.3*	-4.2	-10.6	0.1	-2.3	4.9
Cc1cc(C)n(-c2ccc(F)cc2CN2CCN(Cc3ccccc3)C(CCO)C2)n1 (centres undefined)	-10.8	-6.5	12.5	1.4	39.5*	-18.7
Cc1cc2ncn(CCC(=O)NC3CCCC3)c2cc1C	9.3	-5.2	5.2	19.0*	15.9	-4.6
CC(=O)N1CCc2c(sc(NC(=O)C3CCN(S(=O)(=O)c4cccs4)CC3)c2C(N)=O)C1	6.4	-4.4	-1.4	1.2	-7.5	8.7
Cc1ccc(C(=O)NNC(=O)CSc2nnc(C(C)C)n2C)cc1	-6.8	-4.2	13.4	0.2	-2.5	3.4
COCCN(C(=O)C1CC(=O)N(Cc2ccccc2)C1)c1nc(-c2ccc([N+](=O)[O-])cc2)cs1 (centres undefined)	-5.2	-4.8	-2.0	3.8	11.2	-4.5
Cc1nn(C)c(C)c1CNC(=O)c1nn2c(c1Cl)NC(c1cccs1)CC2C(F)(F)F (centres undefined)	-2.1	-1.7	-6.7	-0.1	-7.9	-3.5
O=C(CSc1c2c(nc3ccc(Cl)cc13)CCCC2)NCCCN1CCOCC1	15.3	-9.4	-14.0	-0.1	98.4*	-26.5
CCc1ccccc1NC(=O)COc1ccc2c(c1)OCO2	-10.1	-3.7	8.3	1.1	3.0	4.1
O=C(Nc1cccnc1)Nc1ccc(F)c(Cl)c1	-6.1	8.6	5.8	15.5*	9.2	-13.7
Cc1ccc(C(=O)Nc2ccccc2N2CCN(C(=O)C(C)C)CC2)cc1C	29.0*	-0.6	-27.3	1.3	11.4	-0.8
Cn1c(=O)c2c(nc(CN3CCN(CCO)CC3)n2Cc2cccc3ccccc23)n(C)c1=O	25.6*	-4.0	-7.9	0.0	9.2	0.6
O=C(N/N=C/c1ccc(Cl)cc1)c1ccc2nc[nH]c2c1	4.8	0.2	-4.2	4.7	29.1*	-13.6
CC(C1=C(CCN(C)C)Cc2ccccc21)c1ccccn1 (centres undefined)	-11.6	-8.5	5.5	0.1	77.4*	-30.3
CN(CC(=O)Nc1ccccc1Br)C(=O)CNC(=O)c1ccc(Oc2ccccc2)cc1	-8.4	0.0	13.3	7.8	1.8	2.5
CCn1c(SCC(=O)NCc2ccccc2)nc2c(c1=O)SC(C)C2 (centres undefined)	32.4*	-0.4	-9.3	-0.2	-1.9	8.9
CCCCC#Cc1cncc(C(=O)NN)c1	-2.4	3.9	12.0	18.9*	-6.4	4.1
SMILES	CHO-K1 Ca antag	CHRM1 agonist	M1 PAM parental	M1 ag parental	CHRM1 antagonist	CHRM1 PAM
O=c1[nH]c2ccc(S(=O)(=O)NCc3ccccc3)cc2[nH]1	-0.7	-6.2	21.4	0.8	3.3	-1.2
Cc1ccc(C(C(=O)NCc2ccc(F)cc2)N(CCCO)C(=O)C2COc3ccccc3O2)o1 (centres undefined)	18.1	-2.8	-5.5	19.4*	8.6	-11.3
Cc1nc2nc(SCC(=O)NCCN3CCOCC3)nn2c(C)c1Cc1ccccc1	-3.2	-4.1	-2.6	0.1	-3.8	1.0
CC(OC(=O)/C(C#N)=C/c1ccc(N(C)C)cc1)C(=O)NCc1ccco1 (centres undefined)	8.3	3.9	-14.3	2.6	2.7	-0.6
O=C1NC(c2cccc([N+](=O)[O-])c2)Oc2ccccc21 (centres undefined)	27.4*	-2.8	-19.5	-0.8	10.1	-7.1
COC(=O)C1=C(C)N(Cc2ccccc2)C(=NCc2ccccc2)N[C@H]1c1ccccc1	9.2	-5.9	6.0	15.9*	16.1	0.1
CC(OC(=O)Cc1c(F)cccc1Cl)C(=O)NC1CCCCC1C (centres undefined)	-14.6	-1.3	1.3	-0.4	-7.4	6.3
CCOC(=O)c1c(NC(C)=O)sc2c1CCCNC2=O	26.4*	6.7	-9.8	-0.3	-6.1	9.1
COc1ccc(C(=O)NCC(c2ccco2)N2CCc3ccccc32)c(OC)c1 (centres undefined)	-20.2	-6.2	47.6*	-0.5	-10.5	2.3
CCOC(=O)/C=C/C(=O)Nc1ccc(Oc2ccccc2)cc1	28.3*	-3.2	-3.4	11.6	27.9	-11.2
Cc1cccc[n+]1CC(=O)c1ccc(Cl)cc1	6.1	-9.7	-10.6	0.2	-25.2	11.2
COc1ccc(C(=O)N/N=C/c2ccc3cccc(OCc4ccccc4)c3n2)cc1	4.5	1.0	25.0	3.9	31.5*	-8.1
COc1ccc(NC2CCCN(C(=O)c3ccccc3N3CCOCC3)C2)cc1OC (centres undefined)	-2.6	-3.5	-0.2	1.0	-3.9	1.4
Cc1cc2nc(C3CCCCC3)c(Cc3cccc(F)c3)n2c(C)c1Br	-32.4	-1.9	17.2	0.6	-16.8	-4.3
CN(/N=C/c1ccc(-c2ccc([N+](=O)[O-])cc2)o1)c1ccccc1	30.1*	15.5	-13.4	17.1*	4.0	1.7
Cc1ccc(C(=O)N(CC(=O)NC2CCCC2)c2ccccc2F)s1	5.8	-2.2	2.9	0.3	8.4	-0.1
S=C(Nc1cccc2ccccc12)NN1CCOCC1	-12.3	-2.9	23.4	0.4	-21.5	10.1
O=C(NCCCN1CCC(Cc2ccccc2)CC1)C1CCC(=O)N1C1CCCC1 (centres undefined)	2.4	-12.4	2.8	-0.1	13.2	-10.4
COc1cccc(NC(=O)COC(=O)c2c3c(nc4ccccc24)CCC(C)C3)c1 (centres undefined)	8.2	-2.9	10.0	3.3	48.4*	-18.4
Cc1nn(C)c(C)c1N1C(=O)c2cccc3c(Br)ccc(c23)C1=O	2.4	-1.2	-0.5	2.9	6.4	-1.4
O=C(Nc1cccc2ncccc12)c1ccc(OCc2ccccc2)cc1	6.1	-2.4	-3.6	12.6	12.3	-3.7
CCOC(=O)c1sc(=S)n(-c2ccc(Cl)cc2)c1C	3.0	-4.9	-2.4	-0.3	-2.9	1.2
OC12CCCCC1C(c1ccc3c(c1)OCO3)N(Cc1ccc(F)cc1)CC2 (centres undefined)	6.9	-2.8	10.5	26.5*	-5.1	7.6
